Sampled rows, rich in hits. Any-hit rate of the full collection: about 7.2%.
ALR H2O2 inh = blocks human ALR sulfhydryl oxidase activity. AID 485317. hit rate 3.8% among 290,000. inhibition, % (concentration not given with the values). P55789. purified ALR, DTT oxidation, H2O2 HRP-luminol luminescence;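 active = mean replicate inhibition above about 79%, with every replicate also reaching it, limit read from the data; inconclusive = only one of the two criteria met; inactive = mean below limit and not every replicate reaching it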
VLA-4 inh = inhibition in a human VLA-4 binding assay | P13612 | VLA-4 expressing cells, ligand binding flow cytometry | inhibition, % (about 7 µM as worked out from the volumes in the protocol) | hit rate 0.2% among 330,000; in the data active = inhibition above about 50%
A1 inh = inhibitors of the anti-apoptotic protein A1, read as caspase activation. hit rate 0.066% among 330,000. MEF A1-2A-BIM cells, Caspase-Glo 3/7 luminescence, 3 h; percent of clofoctol response, vehicle zero. caspase activation, % (test concentration not listed). AID 2462;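 active = over half of replicate activation scores above 10%, or exactly half above 10 with the replicate mean above 10; inconclusive = replicate mean below 10 yet half the replicates above 10; inactive = over half of replicates below 10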
Mot1-301 SUMO = blocks SUMOylation pathway, rescuing yeast Mot1-301 growth | growth rescue, % at 18.8 µM | hit rate 1% among 320,000 | AID 2716 | S. cerevisiae Mot1-301 growth rescue, ATP luminescence, 38.5C; percent above DMSO median, 100 means doubled;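 active = every valid replicate shows activation above 250% relative to neutral control wells; inactive = the rest, any valid replicate at or below 250%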
AHR activator = activates the human aryl hydrocarbon receptor; AHR-responsive luciferase reporter cells, luminescence; AID 2796; hit rate 2.5% among 320,000; activation, % at 5 µM; in the data active = activation above about 47%
Target sequence (P35869 whole entry, looked up): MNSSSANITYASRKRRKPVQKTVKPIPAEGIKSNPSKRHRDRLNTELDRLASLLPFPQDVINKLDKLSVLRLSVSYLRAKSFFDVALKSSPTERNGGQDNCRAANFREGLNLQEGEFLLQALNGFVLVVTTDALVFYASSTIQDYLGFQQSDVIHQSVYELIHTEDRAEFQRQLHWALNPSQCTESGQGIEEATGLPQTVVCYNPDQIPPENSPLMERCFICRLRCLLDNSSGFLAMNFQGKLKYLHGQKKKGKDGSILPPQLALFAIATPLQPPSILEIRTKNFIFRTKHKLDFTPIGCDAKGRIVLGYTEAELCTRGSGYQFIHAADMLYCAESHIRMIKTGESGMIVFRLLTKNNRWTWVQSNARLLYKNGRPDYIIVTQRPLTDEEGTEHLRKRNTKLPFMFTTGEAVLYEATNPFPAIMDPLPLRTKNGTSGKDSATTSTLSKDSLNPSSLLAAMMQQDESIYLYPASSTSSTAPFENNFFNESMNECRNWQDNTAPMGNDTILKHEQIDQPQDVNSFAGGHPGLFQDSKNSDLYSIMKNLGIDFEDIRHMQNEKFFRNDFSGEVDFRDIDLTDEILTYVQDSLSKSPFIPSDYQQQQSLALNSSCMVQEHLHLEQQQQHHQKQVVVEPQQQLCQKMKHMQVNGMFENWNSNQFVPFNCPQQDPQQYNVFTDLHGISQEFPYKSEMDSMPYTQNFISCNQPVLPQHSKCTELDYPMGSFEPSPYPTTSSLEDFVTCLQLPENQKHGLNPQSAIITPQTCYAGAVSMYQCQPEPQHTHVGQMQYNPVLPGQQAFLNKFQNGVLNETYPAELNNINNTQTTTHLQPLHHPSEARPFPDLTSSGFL
Efflux pump inh = antifungal efflux pump inhibition, Nile Red retention | S. cerevisiae Candida pump triplex | hit rate 0.44% among 330,000 | inhibition, % at 10 µM;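 active = plate passing quality check with inhibition over a set limit, or well fluorescence over plate mean plus 4 SD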;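 also: Nile Red retained in pooled yeast measured as flow cytometry median fluorescence; higher means more Nile Red kept so more efflux inhibition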
Each line names hits and unclear results; the compound was inactive in the other large screens; ! = not confirmed by another sample.

O=c1[nH]c(/C=C2\C=Nc3ccccc32)c(O)n1Cc1ccccc1F	none (no result: ALR H2O2 inh)
CCNc1ccc(S(=O)(=O)N(C)C)cc1NCC(=O)Nc1ccccc1F	ALR H2O2 inh 99
COCCNC(=O)Nc1ccc2c(c1)N(C)C(=O)CS2	none
O=C(CSc1nc(=O)n(CCCN2CCOCC2)c2c1CCC2)Nc1ccc([N+](=O)[O-])cc1	ALR H2O2 inh 98.2
COc1ccc(CCNC(=O)CCC(=O)Nc2nnc(C(C)C)s2)cc1OC	none
O=C(c1cn2ccccc2n1)N1CCCC(Nc2ccc(F)c(F)c2)C1 (centres undefined)	none
CCc1cccc(CC)c1NC(=O)C1SC(=Nc2ccccc2C)C(c2nc3ccccc3s2)=C1N (centres undefined)	AHR activator 54
CCN(c1ccc(NC(=O)COC(=O)/C=C/c2ccco2)cc1)C(C)C	ALR H2O2 inh 98.6
OCC[C@H]1C[C@@H](O)[C@H](O)[C@]2(OCCc3ccccc32)O1	none (no result: ALR H2O2 inh)
COCCn1c(N2CCN(c3ccc(OC)cc3)CC2)nc2c1c(=O)n(C)c(=O)n2C	none
COc1ccccc1CNC(=O)CCS(=O)(=O)c1ccc2c(c1)CCCN2C(C)=O	none
CSCC[C@H](NC(=O)[C@@H]1Cc2c([nH]c3ccccc23)C2c3ccccc3C(=O)N21)C(=O)NCC1CCCO1 (some centres undefined)	Mot1-301 SUMO 793.0
Cc1nnc2sc(SCc3ccc(Cl)cc3)nn2c1=O	none (no result: ALR H2O2 inh)
CC1CCCN(C(C(=O)Nc2ccc3c(c2)OCCO3)c2ccccc2)C1 (centres undefined)	none
COc1ccccc1NC(=O)C(Sc1ccccc1)c1ccccc1 (centres undefined)	ALR H2O2 inh 84
CCOC(=O)COn1c(=O)c(-c2ccc(F)cc2)[n+]([O-])c2ccccc21	none (no result: AHR activator)
CC(C)=NNc1nc(-c2ccc(N3C(=O)CCC3=O)cc2)cs1	ALR H2O2 inh 99
CN(C)S(=O)(=O)c1ccc(Cl)c(NC(=O)CN2CCN(Cc3ccc4c(c3)OCO4)CC2)c1	none
CCOC(=O)Cc1cc(=O)n2[nH]c(C)c(-c3ccc(OC)cc3)c2n1	ALR H2O2 inh 91
Cc1cccc(NC(=O)CSCc2cc(=O)n3nc(C4CC4)sc3n2)c1	ALR H2O2 inh 98
CCc1ccc(NC(=S)NNC(=O)c2ccccc2OC(F)F)cc1	AHR activator 49
NC(=O)c1ccc(NC(=O)CSC2=Nc3ccccc3C3CC=NN23)cc1 (centres undefined)	ALR H2O2 inh 99
CC(=O)Nc1c(C)cc(S(C)(=O)=O)cc1C	none
Cc1cc(C(=O)Nc2c(F)cc(F)cc2Br)c(C)o1	ALR H2O2 inh 96.5
Cn1nc(C(=O)NCCc2ccc(S(N)(=O)=O)cc2)c2ccccc2c1=O	none
O=C(NNc1ccccn1)C(=O)NNS(=O)(=O)c1ccc(Cl)cc1	ALR H2O2 inh 99
CCOc1ccc(-c2cc(N3C(=O)Nc4ccccc4N3O)n[nH]2)cc1	ALR H2O2 inh 98
Clc1ccccc1-c1nc(/C=N/N2CCOCC2)c2ccccn12	none (no result: ALR H2O2 inh)
O=C(N/N=C\c1ccccn1)C1COc2cc3ccccc3cc2O1 (centres undefined)	none (no result: ALR H2O2 inh)
CCOc1ccc(C(=O)CSCCC(=O)O)cc1	ALR H2O2 inh 98.3
O=C(C1=C(O)C(=O)N(c2ncccn2)C1c1ccc(Cl)c(Cl)c1)c1ccco1 (centres undefined)	none
CC(C)C(=O)NN(C(=O)C(C)C)c1nc2ccccc2s1	ALR H2O2 inh 95
O=C(O)c1cccc(-n2c(/C=C/c3ccccc3)nc3ccccc3c2=O)c1	ALR H2O2 inh 78
CCN(CC)CC(O)CN1c2ccccc2Sc2ccccc21 (centres undefined)	ALR H2O2 inh 98.5
CCOc1cc(/C=N/NC(=O)C(OC)c2ccccc2)ccc1O (centres undefined)	ALR H2O2 inh 100
CCOc1ccc(S(=O)(=O)N(CC)CC(=O)NCc2ccncc2)cc1	none
Cn1nccc1NS(=O)(=O)c1ccc(NC(=O)C(F)(F)F)cc1	none
CCOC(=O)c1ccsc1NC(=O)c1ccco1	none
OCCOCCn1c(C(CO)Nc2nc(-c3ccc(Cl)cc3)cs2)nc2ccccc21 (centres undefined)	ALR H2O2 inh 94.6
COc1cccc(CNC(=O)CCC2CCCN(C(=O)c3ccc(OC)o3)C2)c1 (centres undefined)	none (no result: ALR H2O2 inh)
O=C(CN1C(=O)CCC1=O)Nc1nc(-c2ccc(Cl)s2)cs1	AHR activator 78 (no result: ALR H2O2 inh, Mot1-301 SUMO)
Cc1ccccc1NC(=O)Cn1c(=O)sc2ccccc21	none
CC(C)(C)c1ccc(-c2nc3cc(N)ccc3o2)cc1	ALR H2O2 inh 98.8
CC(C)c1ccc(-n2cnn(-c3ncccc3[N+](=O)[O-])c2=O)cc1	AHR activator 50.7 (no result: ALR H2O2 inh)
Cc1cccc(C)c1NC(=O)CSCC(=O)c1ccc(O)c(O)c1	ALR H2O2 inh 99
CCOC(=O)C1CCN(C(=O)c2cc(C)n(C(C)(C)C)n2)CC1	none
Cc1ccc(NC(=O)CSCc2ccco2)cc1	ALR H2O2 inh 98.9
Oc1ccc(/C=N/Nc2cc(N3CCCC3)nc(N3CCCC3)n2)cc1O	ALR H2O2 inh 90.1
C#CCn1c(=NC(=O)CSC(C)=O)sc2cc(F)ccc21	ALR H2O2 inh 97
CC1CN(C(=O)/C=C/c2ccc3c(c2)OCO3)CC(C)O1 (centres undefined)	AHR activator 60
COc1ccc(NC(=O)CSc2nnc(-c3ccccn3)n2N)cc1Cl	AHR activator 73
O=C(Nc1ccccc1N1CCCC1)c1ccc(N2CCCC2=O)cc1	ALR H2O2 inh 99.4
Cc1ccc2nc(NC(=O)CSc3nc(=O)n(CCN(C)C)c4c3CCCC4)sc2c1	ALR H2O2 inh 98.0
C=CCN1CCc2c(cc(O)c(O)c2Br)[C@@H](c2ccccc2)C1	ALR H2O2 inh 98.8
Cc1cnc(CNC(=O)c2ccc3oc(Cc4ccc(Cl)cc4)nc3c2)cn1	none
COc1ccc(NC(=O)c2nc[nH]c2C(=O)NCC(=O)OC(C)(C)C)cc1	none
COc1ccc(CCNC(=O)CC2SC(=NCCc3ccccc3)NC2=O)cc1OC (centres undefined)	none
COc1cc(C)c(NC(=O)C(=S)NCCc2ccccc2)cc1C	none
Cc1nc(-c2ccc(S(=O)(=O)NCc3ccccn3)s2)cs1	none
COC(=O)c1c(NC(=O)/C=C/C(=O)O)sc(C)c1-c1ccc(C(C)C)cc1	none
N#CC(Cc1ccc(OC(F)F)cc1)c1nc2ccccc2[nH]1 (centres undefined)	none
CCCn1nnc(NC(=S)NC(=O)c2ccccc2OC)n1	AHR activator 56.9 (no result: ALR H2O2 inh)

High-throughput results (PubChem BioAssay)
